Where “and” joins values, the source holds several entries; their conditions need not be identical. Equal entries are not always repeated. Hit rate of the full screen: of about 330,000 compounds, about 700 (0.21%) were called active. This is one part of a sample in which actives are shown more often than they occur. A number with no mark means an inactive call.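 Rule for the calls: active = OD600 absorbance below the run mean of sample wells minus 3.6 SD, in any replicate (cut at about 0.56 in these data); inactive = the rest.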

The test can be described thus: E. coli growth inhibition, primary screen, OD600 (AID 1053175). The conditions noted are these: Escherichia coli growth, OD600, 23 h; active compounds read low.
Regarding `O=C(NN=C/C(Br)=C\c1ccccc1)c1n[nH]c2c1CCC2`, the OD600 absorbance was 0.619. Next, `COc1ccc(C2C3C(=O)N(C(C)(C)C)C(=O)C3[C@]3(C)C(=O)N(c4cccc(C)c4)C(=O)N23)cc1` (some centres undefined): 0.681. Regarding `O=C(Nc1ccc(Br)cn1)c1ccc([N+](=O)[O-])o1`, the OD600 absorbance was 0.518.

For `O=C(NN=Cc1ccco1)c1cccs1`, the OD600 absorbance is 0.606. `CCOC(=O)C1C2COc3ccccc3C2N2C(=O)N(c3cccc(Cl)c3)C(=O)[C@@]12C` (some centres undefined): the OD600 absorbance is 0.65 and 0.728.

For the compound `Cc1c(CN2CCC(CO)(CCOc3ccccc3)CC2)[nH]c2ccc(Cl)cc12`, the OD600 absorbance is 0.527 (active).

Turning to `COc1ccc(C(=O)ON=C2CCS(=O)(=O)c3sccc32)cc1`, the OD600 absorbance is 0.66. The value for `Cc1nc2ccccn2c1C(=O)NN=Cc1ccc2c(c1)OCO2` was 0.657; that for `CC(=NNc1nnc(C)c(=O)[nH]1)C(=O)O` was 0.72; that for `C[C@]12C(=O)N(c3cccc(F)c3)C(=O)N1C1c3ccccc3OCC1C2c1ccccc1` (some centres undefined) was 0.707 and 0.703. Take `COc1ccc(/C=C(\NC(=O)c2ccccc2)C(=O)NN=Cc2cccnc2)cc1`: the OD600 absorbance was 0.669. For `CCCC(CNC(CNC)C(C)O)NCCc1ccc(OC)cc1` (centres undefined), the OD600 absorbance was 0.679. Regarding `O=C(O)c1csc(NN=Cc2ccc(Br)cc2)n1`, the OD600 absorbance is 0.677. The value for `Cc1ccc(C2=[N+]([O-])C3(CCCCCC3=NNC(N)=S)N(O)C2(C)C)o1` (centres undefined) was 0.771; that for `COc1ccc(OC)c(C=Nn2c(-c3n[nH]c4c3CCC4)n[nH]c2=S)c1` was 0.697. As to `CC1CN(C(=S)Nc2ccccc2F)CC(C)O1` (centres undefined), the OD600 absorbance is 0.662.

Take `COc1c(N2CCN(C(=S)Nc3ccccc3F)C(C)C2)c(F)cc2c(=O)c(C(=O)O)cn(C3CC3)c12` (centres undefined): the OD600 absorbance is 0.071 (active).

As for `CCCCNC(=O)c1cn(CC)c2cc(N3CCN(C(=O)c4ccco4)CC3)c(F)cc2c1=O`, the OD600 absorbance is 0.458 (active). `CC(C)(C)C(COc1ccccc1[N+](=O)[O-])=NO`: the OD600 absorbance was 0.627.

For `CCCCn1c(C=NNc2nc3ccccc3[nH]2)nc2ccccc21`, the OD600 absorbance is 0.684. Next, `CC(=NNC(=O)c1cccc(S(=O)(=O)N2CCCC2)c1)c1ccco1`: 0.651.

As to `O=C(NNC(=O)C1CCCC1)c1ccc(F)cc1`, the OD600 absorbance was 0.706. `O=C(NCC(F)(F)F)Nc1nnc(C(F)(F)F)s1`: the OD600 absorbance is 0.494 (active). `Cc1ccc(NC(=O)C=NOCC(=O)NCc2ccccc2Cl)cc1`: the OD600 absorbance was 0.705.

In the case of `CCN=c1scc(C)n1N=Cc1cc(Br)c(O)c(OC)c1`, the OD600 absorbance is 0.689. Turning to `O=C(NN=Cc1cccc2ccccc12)c1cccnc1`, the OD600 absorbance was 0.676. The value for `Cc1ccc2cc(C=NNC(=O)[C@@H]3CCCN3)c(Cl)nc2c1` was 0.699. Take `CCn1cc(C(=O)NCCO)c(=O)c2cc(F)c(N3CCN(C)CC3)cc21`: the OD600 absorbance was 0.0485 (active).

For `CCOC(=O)C1(CCOc2ccccc2)CCN(Cc2cc(OC)c(O)cc2Cl)CC1`, the OD600 absorbance is 0.602. In the case of `CNc1nc(C)nc(NN=Cc2ccccc2)n1`, the OD600 absorbance was 0.682. Regarding `Cc1occc1C(=O)NN=Cc1cccc2ccccc12`, the OD600 absorbance is 0.677. Turning to `O=C(O)c1ccc(NN=Cc2ccc(-c3ccc(Cl)cc3Cl)o2)cc1`, the OD600 absorbance was 0.671. In the case of `CCc1ccc(-c2nn(-c3ccccc3)cc2CSC(=N)N)cc1`, the OD600 absorbance is 0.201 (active). Consider `Cc1csc(NC(=S)Nc2cccc(Cl)c2)n1`, for which the OD600 absorbance was 0.618. Consider `Cc1ccccc1C(=O)ON=C1CCS(=O)(=O)c2sccc21`, for which the OD600 absorbance is 0.706. Turning to `COC(=O)c1cc(C(=O)NC(C)C2CC3CCC2C3)cc([N+](=O)[O-])c1` (centres undefined), the OD600 absorbance is 0.52 (active). The value for `COc1ccc(C2C=CCN(S(=O)(=O)C=Cc3ccccc3)C(Cc3ccccc3)C(=O)N2Cc2ccc(F)cc2)cc1` (centres undefined) was 0.733; that for `CCN1C(Nc2ccccc2)=NCC1CC(C)C` (centres undefined) was 0.698; that for `O=C1CCCC(=NNC(=O)c2cc(NS(=O)(=O)c3cccs3)cc(NS(=O)(=O)c3cccs3)c2)C1` was 0.669.

For `CCC1=C(OC(=O)N(CC)CC)N2C(=O)OC(=NCC(=O)OC)[C@]2(C)C2C1=CCC1C(=O)NC(=O)C12` (some centres undefined), the OD600 absorbance was 0.617. For `Cc1ccc(NCC(=O)NN=Cc2ccc([N+](=O)[O-])o2)cc1`, the OD600 absorbance is 0.564.

Take `Cc1ccc(C)c(-c2cc(C(=O)NN=Cc3cccnc3)c3ccccc3n2)c1`: the OD600 absorbance was 0.67. Regarding `CN(C)c1ccc(C=NNC(=O)Cn2nnc3ccccc32)cc1`, the OD600 absorbance was 0.725. Take `O=C(CO)NN=Cc1cccc(Cl)c1Cl`: the OD600 absorbance was 0.595. Regarding `COc1cc(C(=O)ON=C2C=CC(=O)C=C2C)cc(OC)c1OC`, the OD600 absorbance was 0.685. `CCc1c(Nc2ccccc2C)nc(N)[nH]c1=O`: the OD600 absorbance was 0.675. On to `COc1ccc(C=NNC(=O)c2ccccc2[N+](=O)[O-])cc1CN1CCc2cc(OC)c(OC)cc2C1C` (centres undefined), for which the OD600 absorbance is 0.712. Next, `Cc1ccc(C(=O)N2C3CN(C)C(=O)[C@@]2(Cc2ccccc2)C2C(=O)N(C)C(=O)C32)cc1` (some centres undefined): 0.672. On to `Cc1cc(C(=O)NN=Cc2cccc3ccccc23)c(C)o1`, for which the OD600 absorbance is 0.686. With `CC(C)CC(CSc1ccccc1)N1CCN(C)CCC1=O` (centres undefined), the OD600 absorbance was 0.708. The value for `COc1ccc(CN2C(CC(=O)O)c3ccccc3S2(=O)=O)cc1` (centres undefined) was 0.676; that for `CCN(CC)C(=O)c1[nH]cnc1C(=O)NC(Cc1ccccc1)C(=O)OC(C)(C)C` (centres undefined) was 0.689; that for `O=C(CCNc1n[nH]c(=O)[nH]c1=O)NN=Cc1ccc(Cl)cc1` was 0.691. Next, `CCOC1OC(C(=O)NCc2nc3ccccc3[nH]2)=CC(c2cn(C(C)=O)c3ccccc23)C1CCCO` (centres undefined): 0.677 and 0.601. The value for `CC1COc2ccccc2N1C(=O)c1ccc(F)cc1` (centres undefined) was 0.65; that for `Cc1cccc(NC(=S)NC23CN4CN(CN(C4)C2)C3)c1` was 0.691; that for `Fc1ccc(N2CCN(Cc3cnc(Oc4ccc(Br)cc4)s3)CC2)cc1` was 0.726.

`Cc1nnc(NN=Cc2ccccn2)[nH]c1=O`: the OD600 absorbance is 0.466 (active). Take `CCn1cc(S(=O)(=O)c2cccc(C)c2)c(=O)c2cc(F)c(N3CCN(C)CC3)cc21`: the OD600 absorbance was 0.662. For the compound `O=C(NN=Cc1ccoc1)c1ccc([N+](=O)[O-])cc1`, the OD600 absorbance was 0.694. On to `Cc1cc([N+](=O)[O-])cc(C)c1OCC(=O)NN=Cc1ccc(OC(=O)c2ccccc2Br)cc1`, for which the OD600 absorbance was 0.708.

In the case of `COC(=O)Oc1ccc(C=NNC(=O)CN(c2ccccc2Br)S(C)(=O)=O)cc1OC`, the OD600 absorbance is 0.67. In the case of `CC(=NNC(=O)CCc1ccc(S(=O)(=O)N2CCOCC2)cc1)c1ccc(OC(F)F)cc1`, the OD600 absorbance was 0.715.

Consider `CC(Oc1ccccc1)C(=O)NN=Cc1ccccn1` (centres undefined), for which the OD600 absorbance is 0.654.

Consider `OC(CNCC1CCCO1)Cn1c2ccc(Br)cc2c2cc(Br)ccc21` (centres undefined), for which the OD600 absorbance was 0.547 (active). As for `CCSc1nsc(NC(=O)Nc2cccc(C(C)=O)c2)n1`, the OD600 absorbance is 0.575. For the compound `ON=Cc1cccn1-c1nccs1`, the OD600 absorbance is 0.697. Next, `C#CCOc1ccc(C=NNC(=O)c2cccnc2)cc1OCC`: 0.679; `O=C(CN1CCN(c2ccc(F)cc2)CC1)Nc1ccccc1`: 0.673. Regarding `c1ccc(N=C2N=C(Nc3ccccn3)c3ccccc32)nc1`, the OD600 absorbance is 0.705.

As to `COc1cc(C=NNC(=O)c2ccc3nc[nH]c3c2)ccc1O`, the OD600 absorbance was 0.686.

On to `CCCSc1ccc(C2N[C@@](CC(C)C)(C(=O)OC)C3C(=O)N(CC)C(=O)C23)cc1` (some centres undefined), for which the OD600 absorbance is 0.649. As to `CCn1cc(C(=O)NCCC(=O)NCCO)c(=O)c2cc3c(cc21)OCO3`, the OD600 absorbance was 0.65.

With `CCc1n[nH]c(=S)n1N=Cc1c(O)ccc2ccccc12`, the OD600 absorbance is 0.677. Take `O=C(/C=C/c1ccc([N+](=O)[O-])o1)NNC(=O)c1ccc(F)cc1`: the OD600 absorbance is 0.428 (active). Take `S=C(Nc1cccc(Cl)c1)Nc1ccc2c(c1)OCCO2`: the OD600 absorbance is 0.613. The value for `COc1ccc(C(=O)NN=C(c2ccccc2)c2ccccn2)cc1` was 0.68. For the compound `FC(F)(F)c1cccc(NC(=S)Nc2cccc(Cl)c2)c1`, the OD600 absorbance was 0.501 (active). With `COc1ccc(C=C2N=C(SC)NC2=O)cc1`, the OD600 absorbance is 0.705. Next, `CCOC(=O)c1ccc(-c2ccc(C=NNC(=O)CN(c3ccccc3Cl)S(C)(=O)=O)o2)cc1`: 0.728; `Cn1ccc(=Nc2ccc(NC(=O)c3ccc(N=c4ccn(C)c5ccc([N+](=O)[O-])cc45)cc3)cc2)cc1`: 0.104 (active); `CC(=NNC(=O)c1ccc(F)cc1)c1ccccn1`: 0.506 (active). In the case of `COc1ccccc1NC(=S)N1CCN(c2ccc(F)cc2)CC1`, the OD600 absorbance was 0.68. Turning to `CCc1c(Nc2ccccc2Cl)nc(N)[nH]c1=O`, the OD600 absorbance was 0.475 (active). On to `CCCN1CCn2c3c(c4cc(Br)ccc42)CCCC31` (centres undefined), for which the OD600 absorbance is 0.655. Turning to `COc1ccc(S(=O)(=O)ON=C2CCCc3ccccc32)cc1`, the OD600 absorbance was 0.751. On to `O=C(C=CNNC(=O)c1ccccc1)c1ccc(Br)cc1`, for which the OD600 absorbance is 0.66. Next, `O=C(NN=C1CC(c2ccccc2)Oc2ccccc21)c1ccc(O)cc1` (centres undefined): 0.541.

With `O=[N+]([O-])c1cccc(C=NN2CCN(c3ccccn3)CC2)c1`, the OD600 absorbance was 0.693.

These data come from PubChem BioAssay AID1053175 (ICCB-Longwood Screening Facility, Harvard Medical School, 2014).
